This is an account of results in PubChem BioAssay (NCATS).

Where “and” joins values, the source holds several entries; their conditions need not be identical. Identical values can stand only once. Results filed as inconclusive are left out. Calls of active or inactive are those of the source. Unless noted, calls follow the shape of the full dose curve.

Assay [1] deals with Estrogen receptor (Homo sapiens) (UniProt P03372). Nature of the assay: qHTS assay for small molecule agonists of estrogen receptor alpha signaling (AID 588514).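 Also: 0% = vehicle only and 100% = reference agonist; nearly all actives have a fitted effect of over 70% in size.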 The method in brief: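 Reporter-gene assay. […] controls beta-lactamase in HEK 293 GripTite cells; after 18 hrs with compound, CCF4 substrate is added for 2 hrs and fluorescence is read.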
In general terms: Quantitative high-throughput screening tests each substance at several concentrations.

Assay [2] has as its target Glucocorticoid receptor (Homo sapiens) (UniProt P04150). Put plainly: qHTS assay for small molecule agonists of glucocorticoid receptor signaling (AID 588532; active = well fitted curve in the direction sought with a large enough effect in the signal ratio, with a control signal flat; the % refers to the signal ratio;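 also: 100% = dexamethasone at 0.1 µM and 0% = DMSO only wells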). The conditions noted are these: HeLa MMTV-bla, beta-lactamase ratio, agonist, 18 h; stronger effect = higher value; percent of dexamethasone control, DMSO zero. The method in brief:
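MMTV-bla HeLa beta-lactamase reporter cells in 1% charcoal/dextran FBS medium, compounds up to 92 uM for 18 h at 37 C, CCF4 readout; normalized to 0.1 uM dexamethasone (100%), EC50 and efficacy from Hill fits.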

Assay [3] shares this target. Nature of the assay: qHTS assay for small molecule antagonists of glucocorticoid receptor signaling (AID 588533; active = well fitted inhibition curve with a large enough effect in the signal ratio, with a control signal flat, not every such curve was filed as active; the % refers to the signal ratio; also: % is scaled to controls: 0 for no effect and ±100 for the full control effect). In a few lines: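 Antagonist-mode qHTS: compound titrations added to GRE-bla HeLa cells, then dexamethasone 2 nM final; 18 h, 37 C. CCF4 FRET fluorescence normalized to dexamethasone and DMSO; IC50 from Hill fit.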
Assay [4] can be described thus: qHTS assay for small molecule antagonists of peroxisome proliferator-activated receptor delta signaling (AID 588535; active = well fitted inhibition curve with a large enough effect in the signal ratio, with a control signal flat, not every such curve was filed as active; the % refers to the signal ratio;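 as to max response: cells co-treated with a PPAR-delta agonist as stimulator during compound exposure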). The conditions noted are these: HEK293T PPARd-UAS-bla, beta-lactamase FRET ratio, 18 h; 460 nm channel. The method in brief: (§1)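 Cells were seeded at 4000 per well in assay medium containing 2% charcoal/dextran FBS and held 5 hrs at 37 C. Compounds were then added for 18 hrs. CCF4 substrate was applied for 2 hrs at room temperature before fluorescence reading.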

In assay [5] the target is Peroxisome proliferator-activated receptor delta (Homo sapiens) (UniProt Q03181). Described as above. In a few lines:
as §1

For assay [6], the target named is Peroxisome proliferator-activated receptor gamma (Homo sapiens) (UniProt P37231). Nature of the assay: qHTS assay for small molecule agonists of peroxisome proliferator-activated receptor gamma signaling (AID 588536; active = well fitted curve in the direction sought with a large enough effect in the signal ratio, with a control signal flat, not every such curve was filed as active; the % refers to the signal ratio;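 also: 0% = DMSO basal wells and 100% = rosiglitazone at 2 µM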). The method in brief: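 PPAR-gamma-UAS-bla HEK293 cells in medium with 1% charcoal/dextran-treated FBS were exposed to compounds for 16 h at 37 C. Beta-lactamase activity was read with CCF4 substrate (405 nm excitation, 460/530 nm emission).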

Assay [7] deals with Vitamin D3 receptor (Homo sapiens) (UniProt P11473). Put plainly: qHTS assay for small molecule antagonists of vitamin D receptor signaling (AID 588541).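 Also: receptor activated by calcitriol during compound treatment; series mostly up to about 77 µM; % is scaled to controls: 0 for no effect and ±100 for the full control effect.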 The method in brief:
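VDR-UAS-bla HEK293T cells in 2% charcoal-stripped FBS were stimulated with 1-alpha,25-dihydroxyvitamin D3 (3 nM final) plus compound for 16 h at 37 C. The beta-lactamase CCF4 readout was normalized to 50 nM agonist and DMSO, and Hill fits gave IC50.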

Assay [8] shares this target. Put plainly: qHTS assay for small molecule agonists of vitamin D receptor signaling (AID 588543).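 Also: 0% = DMSO basal and 100% = reference agonist control.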 The method in brief:
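Measured: β-lactamase reporter activity (CCF4, 405 nm excitation, 460/530 nm emission) in HEK293T VDR-UAS-bla cells after 16 h compound exposure at 37 °C. Normalization against 50 nM 1α,25-dihydroxyvitamin D3 and DMSO; Hill-fit EC50.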

Assay [9] can be described thus: qHTS assay for small molecule agonists of retinoid X receptor alpha signaling (AID 588544).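 As to activation: 0% = DMSO basal wells and 100% = reference agonist.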 The conditions noted are these: HEK293T RXRa-UAS-bla, beta-lactamase reporter, 18 h; 530 nm emission.
The target in assay [10] is Retinoic acid receptor RXR-alpha (Homo sapiens) (UniProt P19793). Described as above.
The target in assay [11] is Thyroid hormone receptor beta (Homo sapiens) (UniProt P10828). Nature of the assay: qHTS assay for small molecule agonists of thyroid hormone receptor beta signaling (AID 588545).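 Also: 0% = DMSO only and 100% = 10 nM T3.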 The method in brief:
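TR-UAS-bla GripTite HEK 293 cells (2500/well, medium with 2% charcoal/dextran FBS) were treated in agonist mode for 18 h at 37 C, titrated. Beta-lactamase was read by CCF4 ratio after 2 h; normalized to 10 nM T3 (100%) and DMSO, Hill-fitted for EC50 and efficacy.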

The nature of assay [12]: qHTS assay for small molecule antagonists of retinoid X receptor alpha signaling (AID 588546; active = well fitted inhibition curve with a large enough effect in the signal ratio, with a control signal flat, not every such curve was filed as active; the % refers to the signal ratio;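 also: cells stimulated with 9-cis-retinoic acid as agonist; % is scaled to controls: 0 for no effect and ±100 for the full control effect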). The conditions noted are these: HEK293T RXRa-UAS-bla, beta-lactamase ratio, antagonist mode; measured here: W530 green channel, cytotoxicity proxy. In a few lines:
(§2)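 Beta-lactamase reporter inhibition, read as CCF4 fluorescence ratio (ex 405, em 460/530 nm) after 2 h at RT. HEK293T UAS-bla cells, 2500/well, were stimulated with 9-cis-RA at 500 or 100 nM final alongside test compound for 18 h at 37 C.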

For assay [13], the target named is Retinoic acid receptor RXR-alpha (Homo sapiens) (UniProt P19793). Described as above. The conditions noted are these: HEK293T RXRa-UAS-bla, beta-lactamase ratio, antagonist mode. The method in brief:
as §2

For assay [14], the target named is Thyroid hormone receptor beta (Homo sapiens) (UniProt P10828). Nature of the assay: qHTS assay for small molecule antagonists of thyroid hormone receptor beta signaling (AID 588547; active = well fitted inhibition curve with a large enough effect in the signal ratio, with a control signal flat, not every such curve was filed as active; the % refers to the signal ratio;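 also: cells stimulated with 0.4 nM T3 agonist during compound exposure; series mostly up to about 77 µM; % is scaled to controls: 0 for no effect and ±100 for the full control effect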). The conditions noted are these: TR-UAS-bla HEK293, beta-lactamase ratio, antagonist mode, 18 h. The method in brief: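 TR-UAS-bla GripTite HEK293 cells in 2% charcoal/dextran FBS medium; compounds 0.59 nM to 92 uM with T3 at 0.4nM final, 18 h at 37 C. Beta-lactamase read by CCF4 fluorescence (460/530 nm); Hill fits gave IC50 and efficacy.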

In assay [15] the target is Luciferin 4-monooxygenase (Photinus pyralis) (UniProt P08659). Put plainly: Biochemical firefly luciferase enzyme assay for NPC (AID 624030; active = well fitted curve in the direction sought with a large enough effect; an effect the other way counts as inactive or inconclusive;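 also: purified P. pyralis luciferase at 10 nM with luciferin and ATP substrate; series mostly up to about 59 µM; 0% = DMSO and -100% = full luciferase inhibition by PTC124 control; nearly all actives have a fitted effect of over 70% in size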). In a few lines:
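Purified P. pyralis luciferase at 10 nM in 50 mM Tris Acetate (final), luminescence read within 5 minutes of enzyme addition to compounds. Activity normalised to PTC124 versus DMSO; concentration-response curves classed by r2, magnitude and activity.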

A short description of assay [16]: S16 Schwann cell viability assay (CellTiter-Glo assay) (AID 624031; active = well fitted curve in the direction sought with a large enough effect; an effect the other way counts as inactive or inconclusive;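 also: cellular ATP luminescence as a viability measure; series mostly up to about 58 µM; plate controls were DMSO-treated cells for no effect and cell-free wells for full effect; nearly all actives have a fitted effect of over 70% in size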). The method in brief:
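Native S16 rat Schwann cells, 500-750 cells/well in DMEM with 10% FBS, dosed with compound after overnight culture and incubated 24h at 37 degree Celsius/5% CO2. Viability by CellTiter-Glo luminescence; % activity normalized to no-cell wells and DMSO-treated cells.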

Assay [17] has as its target Bile acid receptor (Homo sapiens) (UniProt Q96RI1). Nature of the assay: qHTS assay for small molecule antagonists of farnesoid X receptor signaling (AID 588526). Also: % is scaled to controls: 0 for no effect and ±100 for the full control effect. The method in brief:
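Antagonist mode: titrated compounds tested against chenodeoxycholic acid stimulation (normalized to 50 uM CDCA and DMSO) in GeneBLAzer HEK293T cells for 16 h. Beta-lactamase read by CCF4 fluorescence; IC50 from Hill fits.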

Assay [18] concerns the target Voltage-gated inwardly rectifying potassium channel KCNH2 (Homo sapiens) (UniProt Q12809). Nature of the assay: qHTS Assay for Small Molecule Inhibitors of the Human hERG Channel Activity (AID 588834; active = well fitted curve in the direction sought with a large enough effect; an effect the other way counts as inactive or inconclusive;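 also: top concentration of the series differs between compounds; % is scaled to controls: 0 for no effect and ±100 for the full control effect; lower thallium flux fluorescence means stronger hERG block; nearly all actives have a fitted effect of over 50% in size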). In a few lines:
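Blockade is seen as reduced FluxOR thallium-flux fluorescence in U2OS cells expressing hERG from a BacMam construct, in Opti-MEM with 2% FCS. Concentration-response data fitted to the Hill equation for AC50.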

Chain of Peroxisome proliferator-activated receptor delta (Homo sapiens) (Q03181 whole entry, looked up): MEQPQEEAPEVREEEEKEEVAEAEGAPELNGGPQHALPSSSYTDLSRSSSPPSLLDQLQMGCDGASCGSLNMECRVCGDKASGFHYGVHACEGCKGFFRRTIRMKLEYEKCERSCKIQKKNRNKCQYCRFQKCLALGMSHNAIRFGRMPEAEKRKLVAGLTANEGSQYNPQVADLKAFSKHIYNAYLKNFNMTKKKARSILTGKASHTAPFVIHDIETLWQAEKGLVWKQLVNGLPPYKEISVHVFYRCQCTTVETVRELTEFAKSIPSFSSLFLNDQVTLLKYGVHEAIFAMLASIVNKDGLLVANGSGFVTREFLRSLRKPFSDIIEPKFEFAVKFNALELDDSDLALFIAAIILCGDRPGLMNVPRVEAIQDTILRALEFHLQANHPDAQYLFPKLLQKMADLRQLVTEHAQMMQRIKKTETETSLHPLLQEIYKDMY
Chain of Voltage-gated inwardly rectifying potassium channel KCNH2 (Homo sapiens) (Q12809 whole entry, looked up): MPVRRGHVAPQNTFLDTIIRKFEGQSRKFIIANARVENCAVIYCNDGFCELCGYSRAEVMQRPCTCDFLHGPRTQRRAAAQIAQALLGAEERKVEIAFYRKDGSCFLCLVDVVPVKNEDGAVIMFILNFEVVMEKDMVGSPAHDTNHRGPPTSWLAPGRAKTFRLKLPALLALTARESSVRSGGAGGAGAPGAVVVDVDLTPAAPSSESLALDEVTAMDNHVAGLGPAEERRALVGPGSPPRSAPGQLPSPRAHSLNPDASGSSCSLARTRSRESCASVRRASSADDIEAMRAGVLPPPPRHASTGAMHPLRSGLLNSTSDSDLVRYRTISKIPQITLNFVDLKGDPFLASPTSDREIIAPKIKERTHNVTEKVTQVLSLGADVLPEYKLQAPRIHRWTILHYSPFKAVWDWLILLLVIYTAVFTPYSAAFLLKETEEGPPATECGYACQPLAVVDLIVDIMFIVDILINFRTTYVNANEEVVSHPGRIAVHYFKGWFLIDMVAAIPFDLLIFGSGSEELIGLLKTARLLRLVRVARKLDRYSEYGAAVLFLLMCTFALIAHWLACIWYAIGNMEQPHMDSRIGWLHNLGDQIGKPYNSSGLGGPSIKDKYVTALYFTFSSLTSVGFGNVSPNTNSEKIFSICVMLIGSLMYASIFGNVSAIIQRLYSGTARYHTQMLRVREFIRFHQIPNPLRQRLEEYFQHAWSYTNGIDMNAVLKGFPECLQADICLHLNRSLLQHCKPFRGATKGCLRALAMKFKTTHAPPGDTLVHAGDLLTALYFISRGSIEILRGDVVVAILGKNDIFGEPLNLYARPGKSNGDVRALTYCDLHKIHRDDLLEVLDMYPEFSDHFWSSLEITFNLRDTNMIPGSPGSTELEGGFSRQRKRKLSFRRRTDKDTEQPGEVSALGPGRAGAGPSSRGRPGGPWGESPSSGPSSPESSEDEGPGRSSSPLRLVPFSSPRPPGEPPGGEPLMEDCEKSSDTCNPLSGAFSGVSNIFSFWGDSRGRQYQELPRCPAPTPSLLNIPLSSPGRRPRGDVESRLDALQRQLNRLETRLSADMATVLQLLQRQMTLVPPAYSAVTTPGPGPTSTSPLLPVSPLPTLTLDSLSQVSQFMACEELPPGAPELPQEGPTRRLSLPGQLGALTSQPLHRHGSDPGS
Chain of Estrogen receptor (Homo sapiens) (P03372 whole entry, looked up): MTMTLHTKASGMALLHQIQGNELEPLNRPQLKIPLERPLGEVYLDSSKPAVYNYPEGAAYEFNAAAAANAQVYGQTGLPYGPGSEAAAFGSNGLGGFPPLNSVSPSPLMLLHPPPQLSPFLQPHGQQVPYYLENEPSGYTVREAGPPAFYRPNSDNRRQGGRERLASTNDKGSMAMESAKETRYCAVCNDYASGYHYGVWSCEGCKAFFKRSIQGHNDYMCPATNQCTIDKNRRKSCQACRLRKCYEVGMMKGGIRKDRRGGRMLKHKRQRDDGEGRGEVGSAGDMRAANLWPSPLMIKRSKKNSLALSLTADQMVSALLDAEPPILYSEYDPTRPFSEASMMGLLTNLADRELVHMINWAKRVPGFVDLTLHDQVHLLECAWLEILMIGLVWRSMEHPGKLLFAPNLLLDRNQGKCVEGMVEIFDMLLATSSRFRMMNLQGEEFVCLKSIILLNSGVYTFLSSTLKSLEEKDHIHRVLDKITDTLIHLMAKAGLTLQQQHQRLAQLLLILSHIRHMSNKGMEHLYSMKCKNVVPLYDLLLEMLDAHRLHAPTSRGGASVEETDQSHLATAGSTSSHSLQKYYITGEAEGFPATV
Chain of Luciferin 4-monooxygenase (Photinus pyralis) (P08659 whole entry, looked up): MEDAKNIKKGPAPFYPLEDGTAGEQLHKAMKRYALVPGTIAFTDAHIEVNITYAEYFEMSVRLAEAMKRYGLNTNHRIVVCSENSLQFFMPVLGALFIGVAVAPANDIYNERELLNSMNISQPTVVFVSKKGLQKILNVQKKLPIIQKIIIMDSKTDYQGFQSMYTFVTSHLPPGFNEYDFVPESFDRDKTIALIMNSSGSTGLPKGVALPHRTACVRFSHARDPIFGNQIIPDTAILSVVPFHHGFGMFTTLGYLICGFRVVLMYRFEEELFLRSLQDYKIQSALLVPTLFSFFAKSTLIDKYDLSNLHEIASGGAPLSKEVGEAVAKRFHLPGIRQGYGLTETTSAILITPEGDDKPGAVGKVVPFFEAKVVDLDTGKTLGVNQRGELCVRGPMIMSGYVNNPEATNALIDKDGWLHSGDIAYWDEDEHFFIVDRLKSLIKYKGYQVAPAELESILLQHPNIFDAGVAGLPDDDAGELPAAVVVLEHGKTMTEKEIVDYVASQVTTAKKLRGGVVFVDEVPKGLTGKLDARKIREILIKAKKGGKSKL
Chain of Glucocorticoid receptor (Homo sapiens) (P04150 whole entry, looked up): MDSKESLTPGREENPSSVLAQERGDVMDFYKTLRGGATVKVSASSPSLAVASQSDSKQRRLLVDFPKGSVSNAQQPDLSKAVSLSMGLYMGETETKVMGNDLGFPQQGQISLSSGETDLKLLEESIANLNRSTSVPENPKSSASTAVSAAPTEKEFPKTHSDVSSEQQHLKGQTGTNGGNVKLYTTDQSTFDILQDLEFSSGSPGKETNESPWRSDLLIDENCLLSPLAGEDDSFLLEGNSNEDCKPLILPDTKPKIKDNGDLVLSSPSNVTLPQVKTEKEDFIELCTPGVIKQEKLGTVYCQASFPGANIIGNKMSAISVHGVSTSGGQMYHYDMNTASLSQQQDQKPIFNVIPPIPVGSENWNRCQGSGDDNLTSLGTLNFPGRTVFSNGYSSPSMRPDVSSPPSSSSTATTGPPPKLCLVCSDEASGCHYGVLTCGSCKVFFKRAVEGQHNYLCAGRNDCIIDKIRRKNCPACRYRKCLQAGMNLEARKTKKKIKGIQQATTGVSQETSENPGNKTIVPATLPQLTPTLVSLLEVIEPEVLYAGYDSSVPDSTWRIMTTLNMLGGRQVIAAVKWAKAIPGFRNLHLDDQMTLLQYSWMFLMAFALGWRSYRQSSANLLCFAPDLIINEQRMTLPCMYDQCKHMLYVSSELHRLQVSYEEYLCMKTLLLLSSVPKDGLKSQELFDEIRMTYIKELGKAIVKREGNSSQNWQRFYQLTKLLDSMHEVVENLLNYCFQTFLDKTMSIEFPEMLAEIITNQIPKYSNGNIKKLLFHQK
Chain of Retinoic acid receptor RXR-alpha (Homo sapiens) (P19793 whole entry, looked up): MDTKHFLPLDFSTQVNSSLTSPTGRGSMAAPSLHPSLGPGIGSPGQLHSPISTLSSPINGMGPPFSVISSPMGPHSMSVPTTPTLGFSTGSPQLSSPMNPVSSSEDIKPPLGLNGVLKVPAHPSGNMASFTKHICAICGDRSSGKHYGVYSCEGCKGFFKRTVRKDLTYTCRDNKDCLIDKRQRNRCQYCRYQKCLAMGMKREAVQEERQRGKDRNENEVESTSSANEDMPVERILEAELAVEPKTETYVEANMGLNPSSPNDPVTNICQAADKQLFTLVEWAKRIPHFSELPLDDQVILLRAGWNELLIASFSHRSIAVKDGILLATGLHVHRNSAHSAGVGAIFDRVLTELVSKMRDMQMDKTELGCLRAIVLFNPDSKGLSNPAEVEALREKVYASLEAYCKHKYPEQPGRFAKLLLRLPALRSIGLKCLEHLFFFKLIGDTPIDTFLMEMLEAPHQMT
Chain of Thyroid hormone receptor beta (Homo sapiens) (P10828 whole entry, looked up): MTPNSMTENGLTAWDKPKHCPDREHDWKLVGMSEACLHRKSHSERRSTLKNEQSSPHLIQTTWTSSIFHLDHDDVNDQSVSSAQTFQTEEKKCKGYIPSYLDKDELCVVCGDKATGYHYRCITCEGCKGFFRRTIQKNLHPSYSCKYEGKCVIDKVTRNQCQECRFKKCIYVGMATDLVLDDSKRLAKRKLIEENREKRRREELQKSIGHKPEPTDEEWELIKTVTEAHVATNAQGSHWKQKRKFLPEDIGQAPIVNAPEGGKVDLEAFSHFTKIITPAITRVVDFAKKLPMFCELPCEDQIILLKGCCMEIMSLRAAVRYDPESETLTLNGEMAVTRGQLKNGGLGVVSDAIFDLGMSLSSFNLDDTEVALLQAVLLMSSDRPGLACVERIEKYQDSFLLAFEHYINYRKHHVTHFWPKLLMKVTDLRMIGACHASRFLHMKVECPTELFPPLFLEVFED
Chain of Peroxisome proliferator-activated receptor gamma (Homo sapiens) (P37231 whole entry, looked up): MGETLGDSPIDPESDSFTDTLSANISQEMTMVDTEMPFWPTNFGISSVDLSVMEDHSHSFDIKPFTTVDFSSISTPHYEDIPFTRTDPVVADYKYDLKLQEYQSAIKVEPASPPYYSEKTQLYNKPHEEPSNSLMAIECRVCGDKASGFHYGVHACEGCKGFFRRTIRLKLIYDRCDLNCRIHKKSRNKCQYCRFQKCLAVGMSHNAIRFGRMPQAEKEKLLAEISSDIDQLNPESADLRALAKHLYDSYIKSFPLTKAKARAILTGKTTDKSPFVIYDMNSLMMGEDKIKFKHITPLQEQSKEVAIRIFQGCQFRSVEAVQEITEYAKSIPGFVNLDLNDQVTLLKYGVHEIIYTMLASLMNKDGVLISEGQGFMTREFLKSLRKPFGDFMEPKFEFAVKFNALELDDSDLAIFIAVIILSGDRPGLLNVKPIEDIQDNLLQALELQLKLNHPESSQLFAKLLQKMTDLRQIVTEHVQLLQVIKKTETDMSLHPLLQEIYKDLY

On to `COC(=O)c1ccc(O)cc1`, for which the compound was called inactive in assay [1], in assay [3], in assay [5], in [6], in assay [7] and in assay [8]. Besides, the compound was called inactive in assay [10], in [11] and in [16]. In addition, in assay [2], the activation is 15.6% (inactive). Besides, the max response was 34.1% in [4], 3.58% in [9], -19.3% in assay [12] and -10.5% (inactive) in assay [13]. In addition, in assay [14], the activity change % (negative = inhibition) was -5.41% (inactive). The Potency result in [15] is “inactive”.
As for `Nc1ccc(S(=O)(=O)c2ccc(N)cc2)cc1`, the result in assay [1], in assay [17], in [5], in [6], in assay [10] and in assay [11] was inactive. Also, in [16], the result was inactive. The max response is -19.4% and 10.1% in [4]; 9.37% in [9]; -11.9% in assay [12]; -26.2% (inactive) in assay [13]. Besides, the activity change % (negative = inhibition) in assay [14] is -17.4% (inactive) and -7.69% (inactive). Besides, the Potency entry in [18] and in assay [15] was “inactive” each time.
As for `CCCC(O)C(CC)CO` (centres undefined), the compound was called inactive in [1], in [5], in assay [6], in assay [10], in assay [11] and in assay [16]. Moreover, the max response in assay [4] was 2.27%; in assay [9], -0.667%; in assay [12], -4.1%; in assay [13], 8.72% (inactive). The activity change % (negative = inhibition) in assay [14] is 10.7% (inactive). The Potency entry in assay [18] and in assay [15] was “inactive” in each case.
Take `Cc1ccc(C(C)C)c(O)c1`: the activation in assay [2] is -10.5% (inactive). In addition, the call in assay [3], in assay [5], in [6], in assay [7], in [8] and in assay [10] was inactive. Besides, the compound was called inactive in assay [11] and in [16]. Moreover, the max response is -0.969% in [4], -0.0487% in assay [9], -9.5% in assay [12] and -24.5% (inactive) in assay [13]. The activity change % (negative = inhibition) in [14] is -7.05% (inactive). For the same compound, the Potency result in assay [18] and in [15] was “inactive” each time.
